High-throughput results (PubChem BioAssay)
Sampled rows, rich in hits. Any-hit rate of the full collection: about 4.6%.
ADAM17 inh = ADAM17 inhibitors, primary screen, biochemical, QFRET | inhibition, % at 6.95 µM | 370,000 compounds, 0.83% hits | recombinant ADAM17, EDANS/DABCYL FRET peptide cleavage | Disintegrin and metalloproteinase domain-containing protein 17 (Homo sapiens), P78536;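 active = inhibition above the mean of compounds lying between control limits plus 3 SD, set per campaign, cut at about 8.5% in these data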
KLK7 zymogen act = proKLK7 zymogen activators, primary screen, biochemical, fluorescence intensity. Kallikrein-7 (Homo sapiens), P49862. purified proKLK7, EDANS-DABCYL substrate fluorescence; 100% is mature enzyme control, 0% vehicle. activation, % at 7 µM. 370,000 compounds, 0.9% hits;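 active = activation above the mean of all tested compounds plus 3 SD, computed per campaign excluding outliers beyond control limits, cut at about 13% in these data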
NR3A LBD binder = binders of NR3A ligand-binding domain, primary screen, biophysical, differential scanning fluorimetry, uHTS; NR3A LBD differential scanning fluorimetry, Tm shift; 0% = protein alone, 100% = glycine-bound protein; AID 1259313, 2017; Tm shift relative to glycine control, % at 25 µM; 340,000 compounds, 2.5% hits; Glutamate receptor ionotropic, NMDA 3A (GRIN3A) ligand-binding domain;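 active = melting temperature shift of at least 10% of the positive control shift, at one fixed dose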
FAS-TE inh = FAS thioesterase domain inhibitors, primary screen, biochemical, fluorescence intensity, uHTS; recombinant FAS-TE, OMFH fluorogenic substrate, fluorescence endpoint; inhibition, % at 15 µM; 360,000 compounds, 0.67% hits; AID 602261, 2012;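 active = compounds whose normalised, plate-corrected inhibition of enzyme fluorescence in the single-dose primary screen is 50% or more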
ADAM10 inh = human ADAM10 inhibitors, primary screen, biochemical, QFRET, HTS; Disintegrin and metalloproteinase domain-containing protein 10 (Homo sapiens), O14672; recombinant ADAM10, EDANS/DABCYL FRET peptide cleavage, 3 h; inhibition, % at 7 µM; 370,000 compounds, 0.62% hits; AID 720582, 2013;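 active = inhibition above a per-campaign cutoff equal to the mean of compounds falling between control-based bounds plus 3 SD, cut at about 20% in these data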
Target sequence (O14672 214-748 limits assumed): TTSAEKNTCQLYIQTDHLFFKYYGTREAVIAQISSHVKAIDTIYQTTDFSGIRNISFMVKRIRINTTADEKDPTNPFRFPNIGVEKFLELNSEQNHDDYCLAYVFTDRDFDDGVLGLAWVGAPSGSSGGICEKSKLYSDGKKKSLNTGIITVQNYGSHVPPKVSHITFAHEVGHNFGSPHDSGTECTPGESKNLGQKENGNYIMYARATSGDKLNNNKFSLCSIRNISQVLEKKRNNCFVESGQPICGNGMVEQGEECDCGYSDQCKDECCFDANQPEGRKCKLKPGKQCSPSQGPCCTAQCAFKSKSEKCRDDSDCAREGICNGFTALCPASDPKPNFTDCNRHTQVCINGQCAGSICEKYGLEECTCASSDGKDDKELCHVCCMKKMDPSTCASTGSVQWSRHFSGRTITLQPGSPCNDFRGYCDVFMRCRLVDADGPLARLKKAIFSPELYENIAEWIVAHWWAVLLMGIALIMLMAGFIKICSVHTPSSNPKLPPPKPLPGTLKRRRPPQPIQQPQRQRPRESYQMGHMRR
Hits are given with their value; . = inactive; / = no result shown.

SMILES	ADAM17 inh	KLK7 zymogen act	NR3A LBD binder	FAS-TE inh	ADAM10 inh
CC(C)N1CCCCC(NC(=O)c2ccc(F)c(F)c2)C1=O (centres undefined)	.	.	/	/	.
Cc1oc(CC(C)C)cc1C(=O)Nc1cccc2ccccc12	.	.	25	.	.
O=C(CSc1ncccn1)n1c2c(c3ccccc31)CCCC2	.	.	.	.	.
COC(=O)c1ccc(S(=O)(=O)N2CCC(NC(=O)CCC3CCCC3)CC2)cc1	.	.	/	/	.
CCOC(=O)C1=C(C)NC2=C(C(=O)CCC2)C1c1cccs1 (centres undefined)	.	.	.	.	.
COc1cc2c(cc1OC)C(c1ccc(Cl)cc1)=NCC2	.	.	.	.	.
Cc1ccc(NC(=O)Nc2cnc3ccccc3c2)cc1	.	.	27	.	.
C=CCn1c(SCc2ccc(C(=O)Nc3nccs3)cc2)nnc1-c1ccc(C)c(Cl)c1	8.8	.	.	.	.
CC(C)(C)c1ccc(C(=O)Nc2cc(Cl)ccc2-c2nn[nH]n2)cc1	.	/	/	/	.
O=c1cc(CSc2nc3ccccc3c(=O)[nH]2)c2ccc(O)cc2o1	.	.	29	.	.
CC(=O)c1c(C)oc2ccc(NS(=O)(=O)c3cccs3)cc12	.	.	17	.	.
Cc1ccccc1C(=O)N(C)[C@H]1C[C@H]2c3[nH]c4c(-c5ccc6c(c5)OCO6)cccc4c3CCN2C(=O)[C@H]1[C@H](C)O	.	.	/	/	.
O=C(C1CC1)N1CCc2cc(Br)c(S(=O)(=O)NCCCN3CCCCC3)cc21	.	.	/	/	.
COc1ccc(/C=C/c2ccc(=O)n(Cc3ccccc3)n2)cc1	.	.	15	.	.
CC(C)CN1CN2CCc3ccccc3C2CS1(=O)=O (centres undefined)	.	.	/	/	.
Cc1ccc(NC(=O)CSc2nc3ccc(Nc4nc(N5CCOCC5)nc(N5CCOCC5)n4)cc3s2)cc1	.	.	15.4	.	.
COCCOc1cc(N2C(=O)CSCC2=O)c(Cl)cc1Cl	.	.	11.6	.	.
O=C(CCl)c1ccc2[nH]c(=O)oc2c1	.	.	.	.	.
CC(=O)c1ccc(NC(=O)CSCC(=O)Nc2ccc3ccccc3c2)cc1	.	.	13	.	.
Cc1ccsc1C(=O)N1CCC(N2CCC(C(=O)NCC3CCCO3)CC2)CC1 (centres undefined)	.	.	.	.	.
O=S(=O)(NCCS(=O)(=O)N1CCN(c2ccccc2)CC1)c1ccccc1	.	.	.	.	.
CCOC(=O)c1sc(/N=C/c2ccc(O)cc2O)cc1C	.	.	14	.	.
COCO[C@@H]1CC(CO)=C[C@H]2OCO[C@H]21	.	/	/	/	.
O=C(Nc1ccc(-c2nc3ccccc3o2)cc1)c1ccc2c(c1)OCO2	.	.	25	.	.
N#CCC(=O)N/N=C/c1cn(Cc2ccccc2C#N)c2ccccc12	.	.	.	.	.
SMILES	ADAM17 inh	KLK7 zymogen act	NR3A LBD binder	FAS-TE inh	ADAM10 inh
Nc1nnc(SCCOc2cccc(Br)c2)s1	.	.	13	.	.
O=C(CSc1nc2ccccc2c(=O)n1-c1ccc(F)cc1F)NC1CC1	.	.	/	.	.
Cc1ccc(S(=O)(=O)c2c(N)n(CC3CCOC3)c3nc4ccccc4nc23)cc1 (centres undefined)	.	.	.	.	.
O=c1ccn([C@@H]2O[C@H](CNS(=O)(=O)C3CC3)[C@@H](O)[C@H]2O)c(=O)[nH]1	.	.	14	.	.
Cc1ccc(-c2nc3ccccc3o2)cc1NC(=O)c1ccc2c(c1)OCO2	.	.	.	.	.
COc1cc(OC)c(NC(=O)c2cc3ccccc3cc2O)cc1Cl	.	.	26	.	.
O=C(COc1ccc2c3c(c(=O)oc2c1)CCC3)N1CCCC1	.	.	.	.	.
COc1ccc(/C=N/NC(=O)CN2CCSCC2)c(OC)c1	.	.	.	.	.
CC1(c2nnnn2Cc2ccccc2)CCCCC(=O)N1Cc1cccs1 (centres undefined)	.	.	/	/	.
CCc1ccccc1N=Nc1c(N)[nH]n(-c2ccccc2)c1=O	.	.	/	/	.
CC(=O)Nc1ccc(S(=O)(=O)Oc2cccc(/C=C3\SC(N)=NC3=O)c2)cc1	.	.	36	.	.
N#Cc1cccc(NC(=O)OC2CC3CC2[C@H]2CCCCN2C3)c1 (some centres undefined)	.	.	/	/	.
COc1cccc(N2CCN(C(=O)CSc3nc4ncccc4[nH]3)CC2)c1	.	.	/	/	.
O=c1c2cc(Br)ccc2[nH]c(=S)n1Cc1ccccc1	.	.	11	.	.
O=C(Nc1ccccc1F)c1ccc(OCc2ccccc2)cc1	.	.	17.3	.	.
CSc1ccc(C(=O)NCC2CCN(C(=O)C(=O)c3cc4ccccc4o3)CC2)cc1	.	.	/	/	.
CC(C)n1c(O)c(/C=C2\C=NN=C2c2ccccc2)sc1=S	.	.	11	.	.
O=C(Nc1ccc(O)cc1)c1cccc(Oc2ccc([N+](=O)[O-])cc2)c1	.	.	32	.	.
Cc1ccc(/C=C2/CNC/C(=C/c3ccc(C)cc3)C2=O)cc1	.	.	30.8	.	.
COC(=O)c1ccc(CSc2nc3ccccc3c(=O)n2CC(C)C)o1	.	.	20	.	.
O=C(COC(=O)C1CCN(c2ccc(C(F)(F)F)cn2)CC1)Nc1cccc(F)c1	.	.	11.5	.	.
CCOC(=O)/C(C(=O)Nc1ccccc1Br)=C1/NC(C)(C)Cc2ccccc21	.	.	13	.	.
CCSc1nnc(NC(=O)CSc2nc(CC)nc3c2c(=O)n(C)c(=O)n3C)s1	.	.	14	.	.
Cc1cccc(C(=O)Nc2nnc(SCC(=O)Nc3ccc4c(c3)oc3ccccc34)s2)c1	.	.	75.7	.	.
COC(=O)c1ccc2nc(Nc3nc4ccc(F)cc4s3)sc2c1	.	.	12	.	.
O=C(C1CCCN1S(=O)(=O)c1ccccc1[N+](=O)[O-])N1CCN(c2ccccc2)CC1 (centres undefined)	.	.	/	/	.
O=C(/C=C/c1cccs1)Nc1ccc([N+](=O)[O-])cc1	.	.	26	.	.
COc1cc(C(C(=O)NC2CCCCC2)N(C(=O)Cc2c[nH]c3ccccc23)c2ccc(C)cc2)cc(OC)c1OC (centres undefined)	.	.	26	.	.
O=C(Nc1ccc2c(c1)oc1ccccc12)c1ccc2c(c1)OCO2	.	.	25	.	.
